In the antibiotic and cytotoxicity screens of Wong et al. (2023) one finds cytotoxicity call data, which are given here for 59 molecules.

Screen size: about 39,000 compounds; about 3,300 (8.5%) were called active. This excerpt belongs to a sample that is enriched for actives.

This assay deals with HepG2. The experiment in a line: cytotoxicity call (relative viability < 0.9). The settings on record: 10 µM.
`C[C@H](CO)N1C[C@H](C)[C@@H](CN(C)S(=O)(=O)c2ccccc2)Oc2ccc(NS(=O)(=O)c3cn(C)cn3)cc2C1=O`: the cytotoxicity call was “inactive”.
With `COc1ccc(S(=O)(=O)Nc2ccc3c(c2)C(=O)N([C@@H](C)CO)C[C@@H](C)[C@@H](CN(C)Cc2ccc4c(c2)OCO4)OCCCC[C@@H](C)O3)cc1` the entry was “inactive”.
On to `COCCOC(=O)N1C(=O)[C@@]2(c3cc(C#Cc4ccc(OC)cc4)ccc31)[C@H](c1ccc(OCCO)cc1)N1[C@H](c3ccccc3)[C@H](c3ccccc3)OC(=O)[C@H]1[C@@H]2C(N)=O`, for which the cytotoxicity call was “inactive”.
Turning to `Nc1ncnc2c1ncn2CCN1CCCCC1`, the cytotoxicity call was “inactive”.
For the molecule `C[C@H]1CCCCO[C@@H](CN(C)Cc2ccncc2)[C@@H](C)CN([C@@H](C)CO)C(=O)c2cc(NS(C)(=O)=O)ccc2O1`, the cytotoxicity call is “inactive”.
`C[C@@H]1CCCCO[C@H](CN(C)S(=O)(=O)c2ccc(Cl)cc2)[C@H](C)CN([C@@H](C)CO)C(=O)c2cc(NS(=O)(=O)c3cccs3)ccc2O1`: the cytotoxicity call is “inactive”.
`C[C@H](CO)N1C[C@H](C)[C@@H](CN(C)Cc2ccc(C(=O)Nc3ccccc3N)cc2)Oc2ccc(NC(=O)Nc3ccc(F)cc3)cc2C1=O`: the cytotoxicity call was “inactive”.
In the case of `OCCC[C@@H](O)c1ccc(OCCO)cc1`, the cytotoxicity call was “inactive”.
With `CO[C@@]1(C2=NCCN2)COc2ccccc2O1`, the cytotoxicity call was “inactive”.
With `C[C@@H]1CN([C@H](C)CO)C(=O)c2cc(NC(=O)c3ccccc3)ccc2O[C@@H](C)CCCCO[C@@H]1CN(C)Cc1ccc(C(F)(F)F)cc1`, the cytotoxicity call was “inactive”.
Consider `Cc1ccc(N2C(=O)c3ccccc3[C@](C)(C(=O)NCCN3CCOCC3)[C@@H]2c2ccc(CO)cc2)nc1`, for which the cytotoxicity call is “inactive”.
In the case of `COc1ccc(CN(C)C[C@@H]2OCCCC[C@H](C)Oc3ccc(NC(=O)C4CCCCC4)cc3C(=O)N([C@@H](C)CO)C[C@H]2C)cc1`, the cytotoxicity call is “active”.
For the molecule `Cc1cccc(C)c1OCC(C)N.Cl` (stereo unspecified), the cytotoxicity call is “active”.
With `COc1ccc(CN(CCN(C)C)c2ccccn2)cc1.O=C(O)C=CC(=O)O` the entry was “inactive”.
On to `CC(C)NC(=O)N(C)C[C@H]1OCc2cnnn2CCCC(=O)N([C@H](C)CO)C[C@H]1C`, for which the cytotoxicity call is “inactive”.
Take `O=C(C[C@@H]1CC[C@@H]2[C@H](COC[C@@H](O)CN2C(=O)c2ccc3c(c2)OCO3)O1)NCCN1CCCCC1`: the cytotoxicity call is “inactive”.
For the molecule `O=C(CN1CCOCC1)N[C@@H]1CC[C@H](CCNC(=O)Nc2cc(F)ccc2F)O[C@H]1CO`, the cytotoxicity call was “inactive”.
On to `COc1ccc(Sc2ccc(N(C(=O)c3ccccc3Cl)C(=O)c3ccccc3Cl)cc2C#N)cc1`, for which the cytotoxicity call was “active”.
As to `Cc1cc(C(=O)Nc2cccc3c2O[C@@H](CN(C)C(=O)Nc2ccc4c(c2)OCO4)[C@H](C)CN([C@H](C)CO)C3=O)n(C)n1`, the cytotoxicity call is “inactive”.
For `Cc1ccnc(-n2c(C)ccc2C)c1`, the cytotoxicity call is “inactive”.
The entry for `C[C@H](CO)N1C[C@H](C)[C@H](CN(C)S(=O)(=O)c2cccs2)OCCCC[C@H](C)Oc2ccc(NC(=O)CCC(F)(F)F)cc2C1=O` is “inactive”; for `Cc1cc(O)c(C(=O)/C=C/N(C)C)c(=O)o1` it is “inactive”; for `C[n+]1cccc(C(=O)O)c1` it is “inactive”.
The entry for `CCS(=O)(=O)N1C[C@]2(CCN(CC2)C(=O)c2cccnc2)c2c(n(c3cc(ccc23)OC)C)[C@H]1CO` is “inactive”; for `CCC(=O)N1C[C@]2(C1)CN([C@H](CO)c1c2c2ccc(cc2n1C)OC)C(=O)CN1CCOCC1` it is “inactive”.
As for `C[C@H]1CN([C@@H](C)CO)C(=O)c2cccc(NC(=O)Nc3ccc4c(c3)OCO4)c2O[C@@H]1CN(C)Cc1ccc(-c2ccccc2)cc1`, the cytotoxicity call was “inactive”.
Consider `CCOC(=O)c1c(CNCCN(CC)CC)n(-c2ccccc2)c2cc(Br)c(OC)cc12`, for which the cytotoxicity call was “active”.
Take `NC[C@H]1COC2(CCCCC2)O1`: the cytotoxicity call was “inactive”.
Turning to `C[C@@H]1CN([C@H](C)CO)C(=O)Cc2cc(NC(=O)Nc3ccc(F)cc3)ccc2O[C@@H]1CN(C)Cc1ccc(Oc2ccccc2)cc1`, the cytotoxicity call is “active”.
Turning to `C[C@H]1CC(=O)Nc2c1c(N)nn2C`, the cytotoxicity call was “inactive”.
With `C[C@@H]1CN([C@@H](C)CO)C(=O)Cc2cc(NS(=O)(=O)c3ccccc3)ccc2O[C@H]1CN(C)S(=O)(=O)c1cn(C)cn1` the entry was “inactive”; with `CCNC(=O)c1cccc(NS(C)(=O)=O)c1`, “inactive”; with `Cc1ccc(S(=O)(=O)Nc2ccc3c(c2)C(=O)N([C@H](C)CO)C[C@@H](C)[C@H](CN(C)C(=O)C2CCCCC2)OCCCC[C@H](C)O3)cc1`, “inactive”.
For the molecule `COc1ccc(C#Cc2ccc3c(c2)[C@]2(C(=O)N3)[C@H](c3ccc(OCCO)cc3)N3[C@H](c4ccccc4)[C@H](c4ccccc4)OC(=O)[C@H]3[C@@H]2C(=O)NC[C@H](O)c2ccccc2)cc1`, the cytotoxicity call was “inactive”.
Turning to `CC(C)NC(=O)Nc1ccc2c(c1)C(=O)N([C@H](C)CO)C[C@H](C)[C@H](CN(C)Cc1ccccc1)OCCCC[C@H](C)O2`, the cytotoxicity call is “inactive”.
With `C[C@H](CO)N1C[C@H](C)[C@H](CN(C)CC2CC2)OCCCC[C@H](C)Oc2ccc(NC(=O)Nc3cccc4ccccc34)cc2C1=O` the entry was “inactive”.
Turning to `Cc1ccc(S(=O)(=O)Nc2ccc3c(c2)C(=O)N([C@@H](C)CO)C[C@H](C)[C@@H](CN(C)C(=O)Nc2ccc(C(F)(F)F)cc2)OCCCC[C@@H](C)O3)cc1`, the cytotoxicity call was “active”.
Regarding `O=C(NO)c1ccc(C(=O)N/N=C/c2ccc(B(O)O)cc2)cc1`, the cytotoxicity call is “inactive”.
`COc1cccc(S(=O)(=O)N[C@@H]2CC[C@H](CCn3cc(-c4ccccc4OC)nn3)O[C@@H]2CO)c1`: the cytotoxicity call is “inactive”.
Turning to `C[C@@H]1CN([C@@H](C)CO)C(=O)c2cc(NC(=O)C3CC3)ccc2O[C@@H]1CN(C)Cc1ccc(-c2ccccc2)cc1`, the cytotoxicity call was “inactive”.
With `CC(C)(C)c1csc(-c2ccc(-c3cccs3)s2)n1` the entry was “inactive”; with `O=C(O)Cn1nc2ccccc2n1`, “inactive”.
Regarding `Cc1noc(C)c1NC(=O)N(C)C[C@@H]1OCCCC[C@H](C)Oc2ccc(NC(=O)Nc3ccc(C(F)(F)F)cc3)cc2C(=O)N([C@@H](C)CO)C[C@@H]1C`, the cytotoxicity call is “active”.
With `CC(C)(C)c1cc(NC(=O)Nc2ccc(-c3cn4c(n3)sc3cc(OCCN5CCOCC5)ccc34)cc2)no1`, the cytotoxicity call was “active”.
The entry for `COc1ccc(C(=O)Nc2cccc(CN3C(=O)[C@@]4(O[C@@H](CC(=O)N5Cc6ccccc6C[C@H]5CO)[C@H]([Si](C)(C)c5ccc(OC)cc5)[C@H]4C)c4ccccc43)c2)cc1` is “active”.
With `CN(C)C1CN(S(=O)(=O)CCC2CC2)C1`, the cytotoxicity call was “inactive”.
For `C[C@H](CO)N1C[C@H](C)[C@H](CN(C)S(=O)(=O)c2ccc(Cl)cc2)Oc2c(NC(=O)Nc3ccc(C(F)(F)F)cc3)cccc2C1=O`, the cytotoxicity call is “inactive”.
The entry for `COc1ccc(S(=O)(=O)Nc2ccc3c(c2)C(=O)N([C@@H](C)CO)C[C@H](C)[C@H](CN(C)C(=O)Nc2cccc4ccccc24)OCCCC[C@H](C)O3)cc1` is “active”.
For `C[C@H](CO)N1C[C@H](C)[C@H](CN(C)Cc2cccc(C(F)(F)F)c2)Oc2ncc(-c3cccc(C(F)(F)F)c3)cc2C1=O`, the cytotoxicity call is “inactive”.
The entry for `C[C@@H]1CN([C@@H](C)CO)C(=O)CCCn2cc(nn2)CO[C@H]1CN(C)C(=O)Nc1ccc2c(c1)OCCO2` is “inactive”; for `C[C@@H]1CCCCO[C@@H](CN(C)C(=O)Nc2cccc3ccccc23)[C@@H](C)CN([C@H](C)CO)C(=O)c2cc(NS(=O)(=O)c3ccccc3)ccc2O1` it is “inactive”.
On to `C[C@H](CO)N1C[C@H](C)[C@H](CN(C)Cc2ccncc2)Oc2ccc(NS(=O)(=O)c3ccccc3)cc2C1=O`, for which the cytotoxicity call is “inactive”.
For `C[C@@H]1CN([C@@H](C)CO)C(=O)Cc2cc(NS(=O)(=O)c3ccc(F)cc3)ccc2O[C@H]1CN(C)Cc1ccc(Cl)c(Cl)c1`, the cytotoxicity call is “inactive”.
As for `O=C1CN(S(=O)(=O)Cc2ccccc2)C[C@H]2[C@@H](c3ccc(C#Cc4ccc(F)cc4)cc3)[C@@H](CO)N12`, the cytotoxicity call was “inactive”.
In the case of `C[C@H]1CN([C@@H](C)CO)C(=O)c2cc(NS(=O)(=O)c3ccc(Cl)cc3)ccc2O[C@@H]1CN(C)Cc1ccc(Cl)c(Cl)c1`, the cytotoxicity call is “active”.
Regarding `CCC(=O)N[C@H]1CC[C@@H](CC(=O)OC)O[C@@H]1CO`, the cytotoxicity call is “inactive”.
For `C[C@@H]1CN([C@@H](C)CO)C(=O)c2cccc(NS(=O)(=O)c3ccc(Cl)cc3)c2O[C@H]1CN(C)C(=O)Nc1ccc(C(F)(F)F)cc1`, the cytotoxicity call was “inactive”.
With `CCN(CC)C(=O)c1ccc[n+](CC(N)=O)c1` the entry was “inactive”.
Take `C[C@H]1CN([C@@H](C)CO)C(=O)c2cc(NC(=O)Nc3ccc(C(F)(F)F)cc3)ccc2O[C@@H]1CN(C)Cc1ccc(C(=O)Nc2ccccc2N)cc1`: the cytotoxicity call is “inactive”.
